PubChem BioAssay
Unmarked numbers belong to inactive results. Some of the results follow. Active and inactive are the calls of the source. Unless noted, no stated cut-off is given here; in the data, active means activation above about 8.9%; inactive means the rest.

Assays:
[1] = biological target: Toll-like receptor 9 (Homo sapiens) (UniProt Q9NR96); test: TLR9-MyD88 association inhibitors, retest, confirmation, cell-based, CHO, BLA complementation, fluorescence, triplicate (AID 540250;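 active means mean inhibition across three repeats above about 21% taken from the earlier screen, limit read from the data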;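 further: blue over green emission ratio reports constitutive TLR9 MyD88 association via BLA complementation; 0% = DMSO vehicle wells and 100% = clavulanate BLA inhibitor wells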); details: CCF4 FRET ratio, at 4.98 µM, active compounds read high
[2] = beta-lactamase reporter inhibitors in CHO cells, artefact control for TLR9-MyD88 binding inhibitor project, cell-based, fluorescence (AID 540251;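 active means mean inhibition above a 50% cutoff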;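 further: counterscreen of TLR9-MyD88 hits on CMV-driven BLA in CHO-K1 cells; 0% = DMSO alone and 100% = clavulanate blocking BLA; higher means less blue over green ratio so more BLA blockade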); details: CHO-BLA cells, CCF4 FRET ratio, at 4.98 µM, active compounds read high
[3] = CHO cell viability loss – luminescence, single concentration, cytotoxicity control for TLR9-MyD88 binding inhibitor project (AID 588336; in the data active means inhibition above about 11%); details: TLR9-MyD88 CHO cells cytotoxicity, at 4.98 µM, active compounds read high
[4] = biological target: Photoreceptor-specific nuclear receptor (Homo sapiens) (UniProt Q9Y5X4); test: NR2E3 agonist confirmation in cells, cell-based, luminescence, CHO-S two-hybrid (AID 624378;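 active means average inhibition above a cutoff equal to the mean inhibition of all tested compounds plus one SD, cut at about 70% in these data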;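 further: 0% = DMSO in NR2E3 cells and 100% = DMSO in cells lacking NR2E3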); details: CHO-S mammalian two-hybrid NR2E3-NCOR, luciferase luminescence; at 3.98 µM; active compounds read high
[5] = GAL4-VP16 reporter modulators, confirmation, counter-screen for NR2E3 agonist project, cell-based, luminescence, CHO-S, high throughput (AID 624379;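 active means mean inhibition above a cutoff equal to the average over all tested compounds plus one standard deviation, cut at about 70% in these data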;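 further: 0% = DMSO with VP16-transfected cells and 100% = DMSO with cells lacking VP16; higher means less reporter light so more repression of VP16 activity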); details: CHO-S GAL4-VP16 luciferase reporter, at 3.98 µM, active compounds read high
[6] = growth loss of phage-infected RecBCD+ E. coli, confirmation, RecBCD inhibitor project, absorbance, E. coli V66, T4 gene 2 phage (AID 651982;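 active means mean inhibition over triplicates exceeding the hit threshold derived in the original primary screen, cut at about 11% in these data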); details: E. coli V66 + T4 2- phage, growth OD; at 11.9 µM; active compounds read high
[7] = E. coli viability inhibition, counter-screen for RecBCD inhibitor project, absorbance, high throughput (AID 651983; in the data active means inhibition above about 20%;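 further: E. coli strain V66 grown with compound alone and no phage infection; 0% = bacteria with DMSO vehicle only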); details: absorbance (OD) growth, at 11.9 µM, active compounds read high
[8] = growth loss of phage-infected AddAB-carrying E. coli, confirmation, counter-screen for RecBCD inhibitor project, absorbance, E. coli V3065, T4 phage (AID 651984;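 active means mean inhibition above the solvent-only control wells' mean plus 3 SD, cut at about 22% in these data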;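 further: higher means less bacterial growth from phage killing when AddAB is blocked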); details: E. coli expressing H. pylori AddAB + T4 phage, OD growth; at 11.9 µM; active compounds read high; gene 2 mutant T4, recBCD-deleted host
[9] = Gal4-VP16 luciferase reporter inhibitors, counter-screen for COUP-TFII antagonist project, cell-based, luminescence, HEK293 (AID 687007; in the data active means inhibition above about 13%); details: at 8.5 µM, active compounds read high
[10] = biological target: COUP transcription factor 2 (Homo sapiens) (UniProt P24468); test: NR2F2 transcriptional activity inhibitors, confirmation, cell-based, luciferase reporter, HEK293, triplicate (AID 687008;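 active means mean inhibition over three repeats above a set limit taken from the earlier primary screen, cut at about 38% in these data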;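 further: 100% = cells given the luciferase reporter alone without the COUP-TF2 vector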); details: HEK293 NGFI-A luciferase reporter, luminescence; at 8.5 µM; active compounds read high
[11] = tested on: HIV-1 integrase (multimerization); test: HIV-1 IN multimer formation enhancers, counter-screen for LEDGF/p75 integration inhibitor project, biochemical, TR-FRET (AID 1053131); details: TR-FRET HIV-1 integrase multimerization, at 7.7 µM, active compounds read high
[12] = TR-FRET optical interference artefacts, confirmation, artefact control for LEDGF/p75-dependent integration inhibitor project, biochemical, HIV-1 IN multimerization (AID 1053135;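 active means inhibition above the mean over all tested compounds plus 3 SD, which no compound reached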;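 further: 0% = integrase with antibodies and DMSO and 100% = antibodies without integrase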); details: TR-FRET optical interference counterscreen, at 7.7 µM, active compounds read high
[13] = tested on: HIV-1 integrase / human LEDGF/p75 complex; test: inhibitors of HIV-1 IN-LEDGF/p75 DNA integration, confirmation, biochemical, TR-FRET (AID 1053136; in the data active means inhibition above about 14%); details: TR-FRET LEDGF/p75-dependent HIV-1 integration, at 3.7 µM, active compounds read high
[14] = STAT1 signaling activators, confirmation, cell-based, HTS, luciferase reporter (AID 1262;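 active means activation above a set limit carried over from the earlier primary STAT1 screen, cut at about 140% in these data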;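 further: simple ratio to median IFN-gamma plus DMSO wells so 0% means no light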); details: NIH 3T3 STAT1-luciferase reporter, IFN-gamma potentiation, luminescence; at 5.7 µM; active compounds read high; 100% = IFN-gamma EC80 alone, no compound
[15] = NF-kB reporter activators, TNF-alpha stimulated, counter-screen for STAT1 activator project, cell-based, HEK293T, luciferase luminescence (AID 1306;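 active means activation above the mean of solvent-only control wells plus 3 SD, set per campaign, cut at about 130% in these data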;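 further: TNF-alpha given at a submaximal dose yielding about 80% of full reporter signal; values are well signal over median control so 100% means no change and 0% no light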); details: at 5.7 µM, active compounds read high, 100% = TNF-alpha with vehicle only
[16] = biological target: Signal transducer and activator of transcription 3 (Homo sapiens) (UniProt P40763); test: STAT3 reporter activation by STAT1 hits, confirmation, counter-screen for STAT1 activator project, U3A cells, luciferase, luminescence (AID 1316;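 active means activation above the solvent-only control well mean plus 3 SD, set per plate batch, cut at about 110% in these data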;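 further: 0% = no luminescence and 100% = median IL-6 plus DMSO wells; higher means more STAT3 reporter activation so hits are non-selective activators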); details: IL-6, luminescence, at 5.7 µM, active compounds read high, 100 = IL-6 alone, no compound effect, cells lack STAT1
[17] = biological target: Galanin receptor type 2 (Homo sapiens) (UniProt O43603); test: GALR2 antagonists, retest of hits, confirmation, cell-based (AID 866; in the data active means inhibition above about 27%;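 further: cells stimulated with galanin at about its EC80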); details: GALR2-expressing cells, antagonist mode, at 4 µM, active compounds read high
[18] = inhibitors of NFAT-driven beta-lactamase reporter, confirmation, counter-screen for GALR2 antagonist project, CHO NFAT-bla cells, FRET readout (AID 867;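 active means inhibition above the mean inhibition across tested compounds plus 3 SD, cut at about 27% in these data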;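 further: 0% = 500 nM thapsigargin stimulated wells and 100% = unstimulated BSA only wells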); details: thapsigargin-stimulated, at 4.2 µM, active compounds read high
[19] = tested on: TLR4-MyD88 interaction (human), BLA complementation; test: TLR4-MyD88 association inhibitors, retest, confirmation, cell-based, HeLa CL3-4, BLA complementation, FRET ratio (AID 941;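 active means mean inhibition across three repeat runs above about 25% carried over from the earlier screen, limit read from the data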;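 further: plate controls were DMSO only for no effect and clavulanic acid blocking BLA at full dose for full effect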); details: CCF4 FRET ratio, at 8.4 µM, active compounds read high
[20] = inhibitors of full-length beta-lactamase reporter, confirmation, artefact control for TLR4-MyD88 binding inhibitor project, cell-based, HeLa, full-length BLA, CCF4 FRET ratio (AID 1237;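 active means mean inhibition over three repeats above about 26% taken from the earlier screen, limit read from the data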;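 further: HeLa cells stably expressing beta-lactamase reporter as counterscreen for TLR4-MyD88 inhibitors; 0% = DMSO and 100% = clavulanic acid full inhibition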); details: at 8.4 µM, active compounds read high
[21] = biological target: Receptor-interacting serine/threonine-protein kinase 2 (Homo sapiens) (UniProt O43353); test: NOD2-RIPK2 binding disruptors, retest, confirmation, fluorescence, CHO cells, BLA complementation, triplicate (AID 624370;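 active means mean inhibition across replicates above a set limit taken from the earlier primary screen, cut at about 21% in these data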;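 further: 0% = DMSO-only wells and the high end = clavulanate BLA-blocked wells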); details: CCF4 FRET, at 4.98 µM, active compounds read high
[22] = beta-lactamase reporter inhibitors in CHO cells, confirmation, artefact control for NOD2-RIPK2 interaction inhibitor project, cell-based, CHO-K1 CMV-bla, CCF4 FRET, fluorescence (AID 624371;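 active means mean inhibition above the low-control mean inhibition plus three low-control SD, cut at about 11% in these data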;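 further: 0% = DMSO only wells and 100% = clavulanate high control wells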); details: CCF4 FRET ratio, counterscreen, at 4.98 µM, active compounds read high
[23] = growth loss of phage-infected E. coli expressing H. pylori AddAB, confirmation, AddAB inhibitor project, absorbance, E. coli V3065, T4 phage, triplicate (AID 488942;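 active means mean inhibition above a set limit taken from the earlier primary screen, cut at about 13% in these data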;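 further: higher means less bacterial growth since AddAB block lets phage replicate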); details: OD, at 11.9 µM, active compounds read high, T4 phage with gene 2 nonsense mutations
[24] = growth loss of RecBCD+ E. coli with mutant T4 phage, counter-screen for AddAB inhibitor project, absorbance, V66 E. coli (AID 488955;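 active means mean inhibition above the mean of solvent-only control wells plus 3 SD, cut at about 4% in these data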;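 further: optical density read after an 18 h incubation at 37 °C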); details: OD growth, at 11.9 µM, active compounds read high
[25] = bacterial viability inhibition counter-screen, confirmation, counter-screen for AddAB inhibitor project, absorbance (AID 488956; in the data active means inhibition above about 25%); details: absorbance (AddAB counterscreen), at 11.9 µM, active compounds read high
[26] = biological target: Nuclear receptor coactivator 1 (Homo sapiens) (UniProt Q15788); test: SRC1 coactivator transcriptional activity inhibitors, confirmation, cell-based, luminescence, quadruplicate (AID 588820;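 active means mean inhibition above 46.68%, the untreated control wells mean plus 3 SD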;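 further: 0% = DMSO wells and 100% = gossypol 36 µM treated wells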); details: HEK293 GAL4-SRC1 luciferase reporter, at 3.6 µM, active compounds read high
[27] = VP16 transactivation inhibitors, counter-screen for SRC1 inhibitor project, cell-based, luminescence, high throughput (AID 588824; in the data active means inhibition above about 25%); details: cell-based VP16 transactivation luciferase luminescence; at 3.6 µM; active compounds read high
[28] = StAR promoter reporter inhibitors, counter-screen for LRH-1 inverse agonist project, cell-based, luminescence, high throughput (AID 651611; in the data active means inhibition above about 28%); details: StAR promoter luciferase reporter counterscreen, at 3.6 µM, active compounds read high
[29] = biological target: Nuclear receptor subfamily 5 group A member 2 (Homo sapiens) (UniProt O00482); test: LRH-1 (NR5A2) inverse agonists, retest, confirmation, cell-based, luminescence (AID 651613; in the data active means inhibition above about 42%;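 further: HEK293T cells co-transfected with LRH-1 and StAR promoter luciferase reporter; 0% = vehicle wells and 100% = parental cells lacking receptor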); details: cell-based LRH-1 luciferase reporter, inverse agonism; at 3.6 µM; active compounds read high
[30] = biological target: Steroidogenic factor 1 (Homo sapiens) (UniProt Q13285); test: SF1 (NR5A1) inverse agonists, counter-screen for LRH-1 inverse agonist project, cell-based, luminescence, high throughput (AID 651614; in the data active means inhibition above about 44%;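 further: cells cotransfected with StAR promoter reporter and SF1 expression vector; 0% = vehicle on cells with receptor and 100% = vehicle on cells lacking receptor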); details: cell-based SF1 luciferase reporter, at 3.6 µM, active compounds read high
[31] = VP16 transactivation reporter inhibitors, counter-screen for LRH-1 inverse agonist project, cell-based, luminescence, high throughput (AID 651615; in the data active means inhibition above about 33%); details: Gal4-VP16 luciferase reporter cells, at 3.6 µM, active compounds read high
[32] = biological target: Nuclear receptor coactivator 3 (Homo sapiens) (UniProt Q9Y6Q9); test: SRC3 coactivator transcriptional activity inhibitors, confirmation, cell-based, luminescence, quadruplicate (AID 588792;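 active means mean inhibition over 43.08%, the solvent-only control mean plus 3 SD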;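 further: 0% = DMSO treated cells and 100% = gossypol at 36 µM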); details: HEK293 GAL4-SRC3 luciferase reporter, at 3.6 µM, active compounds read high
[33] = tested on: transactivating tegument protein VP16 (Human herpesvirus 1), Gal4-VP16 luciferase reporter; test: VP16 transactivation inhibitors, counter-screen for SRC3 inhibitor project, cell-based, luminescence, high throughput (AID 588794; in the data active means inhibition above about 30%); details: mammalian cells, VP16-driven luciferase reporter luminescence; at 3.6 µM; active compounds read high

Nuclear receptor coactivator 1 (Homo sapiens), sequence (Q15788 whole entry, looked up, the tested form may be a part): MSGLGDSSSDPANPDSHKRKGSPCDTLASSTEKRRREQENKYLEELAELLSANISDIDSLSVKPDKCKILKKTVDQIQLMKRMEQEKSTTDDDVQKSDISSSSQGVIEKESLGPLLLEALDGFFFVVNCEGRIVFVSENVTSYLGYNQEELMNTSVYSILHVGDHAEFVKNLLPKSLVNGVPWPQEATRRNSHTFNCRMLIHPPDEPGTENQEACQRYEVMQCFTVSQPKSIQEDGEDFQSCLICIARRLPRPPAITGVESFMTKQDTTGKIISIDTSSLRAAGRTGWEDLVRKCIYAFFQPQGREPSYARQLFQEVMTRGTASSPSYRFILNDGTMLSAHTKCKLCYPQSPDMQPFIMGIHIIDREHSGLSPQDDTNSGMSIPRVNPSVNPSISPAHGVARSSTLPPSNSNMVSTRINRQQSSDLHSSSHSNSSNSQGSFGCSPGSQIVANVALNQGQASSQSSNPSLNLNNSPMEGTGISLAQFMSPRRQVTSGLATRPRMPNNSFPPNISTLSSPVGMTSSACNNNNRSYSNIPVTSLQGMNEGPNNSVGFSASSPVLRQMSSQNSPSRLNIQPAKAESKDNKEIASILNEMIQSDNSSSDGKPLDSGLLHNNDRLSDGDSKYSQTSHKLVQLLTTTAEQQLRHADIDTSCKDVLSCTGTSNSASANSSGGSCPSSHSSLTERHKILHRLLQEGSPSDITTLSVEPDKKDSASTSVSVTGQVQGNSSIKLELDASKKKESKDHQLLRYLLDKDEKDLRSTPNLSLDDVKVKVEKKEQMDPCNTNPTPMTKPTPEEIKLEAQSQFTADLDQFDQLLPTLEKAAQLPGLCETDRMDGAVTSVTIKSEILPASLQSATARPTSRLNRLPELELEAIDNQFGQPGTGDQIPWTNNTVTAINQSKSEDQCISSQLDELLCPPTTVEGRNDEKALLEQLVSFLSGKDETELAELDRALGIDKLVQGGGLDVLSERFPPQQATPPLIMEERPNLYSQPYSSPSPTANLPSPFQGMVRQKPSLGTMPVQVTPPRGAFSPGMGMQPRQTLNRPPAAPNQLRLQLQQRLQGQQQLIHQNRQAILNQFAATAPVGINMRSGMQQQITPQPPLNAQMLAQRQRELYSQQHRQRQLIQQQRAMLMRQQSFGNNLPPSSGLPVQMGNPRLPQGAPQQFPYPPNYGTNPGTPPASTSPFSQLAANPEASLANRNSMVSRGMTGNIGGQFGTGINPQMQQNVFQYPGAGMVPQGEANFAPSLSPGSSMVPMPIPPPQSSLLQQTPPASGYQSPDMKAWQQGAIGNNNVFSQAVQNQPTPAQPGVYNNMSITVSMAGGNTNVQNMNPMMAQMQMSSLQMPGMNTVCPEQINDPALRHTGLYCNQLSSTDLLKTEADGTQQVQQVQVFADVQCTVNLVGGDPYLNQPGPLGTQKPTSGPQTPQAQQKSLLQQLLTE
COUP transcription factor 2 (Homo sapiens), sequence (P24468 whole entry, looked up): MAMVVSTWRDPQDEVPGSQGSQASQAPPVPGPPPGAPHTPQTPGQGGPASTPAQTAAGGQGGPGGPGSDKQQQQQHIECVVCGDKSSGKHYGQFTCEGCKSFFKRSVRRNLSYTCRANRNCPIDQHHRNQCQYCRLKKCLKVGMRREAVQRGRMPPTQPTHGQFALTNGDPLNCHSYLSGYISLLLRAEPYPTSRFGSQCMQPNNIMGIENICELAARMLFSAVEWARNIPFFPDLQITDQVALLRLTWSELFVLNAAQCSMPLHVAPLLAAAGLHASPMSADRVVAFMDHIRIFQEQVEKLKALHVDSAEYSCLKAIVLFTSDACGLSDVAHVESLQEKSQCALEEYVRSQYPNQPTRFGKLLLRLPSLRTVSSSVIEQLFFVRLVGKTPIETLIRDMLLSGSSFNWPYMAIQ
Toll-like receptor 9 (Homo sapiens), sequence (Q9NR96 whole entry, looked up): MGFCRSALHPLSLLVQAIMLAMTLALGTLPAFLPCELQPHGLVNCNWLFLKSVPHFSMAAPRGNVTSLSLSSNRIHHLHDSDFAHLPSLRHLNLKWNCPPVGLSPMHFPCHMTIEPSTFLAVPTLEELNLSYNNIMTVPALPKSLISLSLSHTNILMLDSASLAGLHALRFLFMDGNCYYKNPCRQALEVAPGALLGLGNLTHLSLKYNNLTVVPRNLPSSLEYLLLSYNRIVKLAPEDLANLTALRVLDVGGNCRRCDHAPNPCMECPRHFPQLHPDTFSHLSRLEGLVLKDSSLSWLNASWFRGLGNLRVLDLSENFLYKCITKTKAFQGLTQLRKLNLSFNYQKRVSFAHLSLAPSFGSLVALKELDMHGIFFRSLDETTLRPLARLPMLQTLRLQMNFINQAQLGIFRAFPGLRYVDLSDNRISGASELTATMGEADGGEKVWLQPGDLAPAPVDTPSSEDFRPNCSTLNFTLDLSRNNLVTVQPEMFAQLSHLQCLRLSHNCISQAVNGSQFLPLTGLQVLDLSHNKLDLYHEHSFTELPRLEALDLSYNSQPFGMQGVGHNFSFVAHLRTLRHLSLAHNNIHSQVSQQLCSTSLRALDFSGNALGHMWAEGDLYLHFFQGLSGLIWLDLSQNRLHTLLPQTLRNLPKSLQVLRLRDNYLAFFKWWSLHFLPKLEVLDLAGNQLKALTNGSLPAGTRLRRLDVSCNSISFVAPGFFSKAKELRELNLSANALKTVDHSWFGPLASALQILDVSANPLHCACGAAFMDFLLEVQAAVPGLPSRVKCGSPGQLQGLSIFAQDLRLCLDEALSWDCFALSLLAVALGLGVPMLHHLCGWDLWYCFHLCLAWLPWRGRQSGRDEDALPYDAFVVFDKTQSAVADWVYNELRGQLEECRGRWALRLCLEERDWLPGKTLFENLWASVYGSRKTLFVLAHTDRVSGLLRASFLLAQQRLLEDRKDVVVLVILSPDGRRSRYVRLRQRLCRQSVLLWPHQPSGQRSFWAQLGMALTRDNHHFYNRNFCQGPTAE
Photoreceptor-specific nuclear receptor (Homo sapiens), sequence (Q9Y5X4 whole entry, looked up, the tested form may be a part): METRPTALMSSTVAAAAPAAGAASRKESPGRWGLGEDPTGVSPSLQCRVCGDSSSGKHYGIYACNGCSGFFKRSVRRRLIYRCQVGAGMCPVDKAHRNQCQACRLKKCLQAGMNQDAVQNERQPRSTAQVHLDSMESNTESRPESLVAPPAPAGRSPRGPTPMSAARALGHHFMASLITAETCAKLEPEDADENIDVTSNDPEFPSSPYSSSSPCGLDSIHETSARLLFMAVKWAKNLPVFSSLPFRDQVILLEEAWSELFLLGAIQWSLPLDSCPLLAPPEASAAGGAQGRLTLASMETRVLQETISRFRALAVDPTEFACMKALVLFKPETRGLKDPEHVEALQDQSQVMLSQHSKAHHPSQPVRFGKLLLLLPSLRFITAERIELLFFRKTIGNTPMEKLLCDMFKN
Nuclear receptor subfamily 5 group A member 2 (Homo sapiens), sequence (O00482 whole entry, looked up): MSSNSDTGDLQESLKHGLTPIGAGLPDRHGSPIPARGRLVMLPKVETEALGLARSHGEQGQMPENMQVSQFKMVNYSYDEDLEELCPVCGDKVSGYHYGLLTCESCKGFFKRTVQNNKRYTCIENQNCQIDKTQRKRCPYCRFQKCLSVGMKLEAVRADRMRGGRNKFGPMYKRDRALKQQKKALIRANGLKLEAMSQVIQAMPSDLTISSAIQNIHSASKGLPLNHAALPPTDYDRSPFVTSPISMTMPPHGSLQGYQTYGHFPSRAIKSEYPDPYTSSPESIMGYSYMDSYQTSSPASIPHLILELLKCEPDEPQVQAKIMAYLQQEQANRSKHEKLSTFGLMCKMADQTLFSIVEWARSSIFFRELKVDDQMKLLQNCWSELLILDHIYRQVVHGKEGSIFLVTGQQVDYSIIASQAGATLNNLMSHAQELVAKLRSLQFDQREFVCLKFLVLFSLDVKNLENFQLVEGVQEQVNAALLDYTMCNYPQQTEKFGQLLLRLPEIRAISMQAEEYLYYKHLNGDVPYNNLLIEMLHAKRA
Steroidogenic factor 1 (Homo sapiens), sequence (Q13285 whole entry, looked up, the tested form may be a part): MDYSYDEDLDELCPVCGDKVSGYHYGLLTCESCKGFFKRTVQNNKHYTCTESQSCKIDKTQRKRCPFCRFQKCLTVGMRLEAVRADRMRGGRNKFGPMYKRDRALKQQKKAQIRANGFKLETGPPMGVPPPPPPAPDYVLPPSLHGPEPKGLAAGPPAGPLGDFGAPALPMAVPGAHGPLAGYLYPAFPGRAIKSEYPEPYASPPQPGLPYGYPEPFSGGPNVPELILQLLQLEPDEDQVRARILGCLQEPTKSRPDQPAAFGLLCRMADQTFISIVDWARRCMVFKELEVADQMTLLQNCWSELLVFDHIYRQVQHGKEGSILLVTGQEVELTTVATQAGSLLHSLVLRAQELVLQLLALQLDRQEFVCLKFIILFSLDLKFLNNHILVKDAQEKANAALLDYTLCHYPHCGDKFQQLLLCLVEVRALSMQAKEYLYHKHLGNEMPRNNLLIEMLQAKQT
Receptor-interacting serine/threonine-protein kinase 2 (Homo sapiens), sequence (O43353 whole entry, looked up): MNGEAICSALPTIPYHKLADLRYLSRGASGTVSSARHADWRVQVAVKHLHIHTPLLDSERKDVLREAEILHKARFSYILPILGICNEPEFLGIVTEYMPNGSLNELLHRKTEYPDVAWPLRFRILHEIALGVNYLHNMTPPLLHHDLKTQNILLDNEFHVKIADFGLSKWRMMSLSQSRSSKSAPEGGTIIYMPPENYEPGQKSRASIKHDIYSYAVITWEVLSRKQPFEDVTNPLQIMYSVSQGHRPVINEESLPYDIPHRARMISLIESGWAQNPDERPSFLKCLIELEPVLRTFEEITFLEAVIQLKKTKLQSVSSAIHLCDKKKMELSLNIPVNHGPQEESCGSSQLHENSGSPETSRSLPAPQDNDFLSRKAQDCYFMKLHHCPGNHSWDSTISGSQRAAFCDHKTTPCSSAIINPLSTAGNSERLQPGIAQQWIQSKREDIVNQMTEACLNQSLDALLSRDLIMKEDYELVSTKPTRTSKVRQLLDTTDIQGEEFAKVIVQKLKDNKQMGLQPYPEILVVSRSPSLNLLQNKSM

Question: With `CN(O)C(=S)c1ccccc1` as the molecule, how does the inhibition [1] read?
Answer: The inhibition was 5.28%.

Question: And the inhibition [2]?
Answer: Its inhibition is 0.06%.

Question: And the inhibition [3]?
Answer: The inhibition was 97.2% (active).

Question: What about the inhibition [4] of the same molecule?
Answer: Its inhibition is -14.5%.

Question: What about the inhibition [5] of the same molecule?
Answer: Its inhibition is -3.62%.

Question: And the inhibition [6]?
Answer: Its inhibition is 53% (active).

Question: And the inhibition [7]?
Answer: Its inhibition is 62.5% (active).

Question: What about the inhibition [8] of the same molecule?
Answer: The inhibition was 84.6% (active).

Question: What about the inhibition [9] of the same molecule?
Answer: Its inhibition is -6.65%.

Question: What about the inhibition [10] of the same molecule?
Answer: Its inhibition is -5.38%.

Question: What about the activation [11] of the same molecule?
Answer: Its activation is 0.55%.

Question: And the inhibition [12]?
Answer: The inhibition was -2.07%.

Question: And the inhibition [13]?
Answer: The inhibition was -6.13%.

Question: Which activation (% of control) [14] does the source give for `Cc1ccc(NC(=O)Nc2ccccc2)c(Br)c1` here?
Answer: The activation (% of control) was 171% (active).

Question: And the activation (% of control) [15]?
Answer: The activation (% of control) was 124%.

Question: And the activation (% of control) [16]?
Answer: The activation (% of control) was 89.8%.

Question: What does the source list for `c1cnc(Nc2nc(-c3ccc4ccccc4c3)cs2)nc1`?
Answer: activation (% of control) [14]: 208% (active); activation (% of control) [15]: 139% (active); activation (% of control) [16]: 105%

Question: What does the source list for `COc1ccccc1N1N=C(c2cccs2)CC1c1ccccc1` (configuration not stated)?
Answer: inhibition [17]: 27.9% (active); inhibition [18]: 39.8% (active); inhibition [19]: 36% (active); inhibition [20]: 70% (active); inhibition [1]: 32.9% (active); inhibition [2]: 43.5%; inhibition [3]: 2.88%; inhibition [21]: 51.8% (active); inhibition [22]: 65.6% (active)

Question: Which inhibition [19] does the source give for `O=C(c1ccc(Cl)cc1)c1cnc(Nc2ccccc2)s1` here?
Answer: The inhibition was 9.98%.

Question: And the inhibition [20]?
Answer: The inhibition was 29.5% (active).

Question: For `C=CC1=C(C(=O)O)N2C(=O)[C@@H](NC(=O)/C(=N\OCC(=O)O)c3csc(N)n3)[C@H]2SC1`, which inhibition [23] is on record?
Answer: The inhibition was 103% (active).

Question: And the inhibition [24]?
Answer: The inhibition was 103% (active).

Question: What about the inhibition [25] of the same molecule?
Answer: The inhibition was 104% (active).

Question: And the inhibition [6]?
Answer: The inhibition was 102% (active).

Question: And the inhibition [7]?
Answer: Its inhibition is 104% (active).

Question: What about the inhibition [8] of the same molecule?
Answer: Its inhibition is 104% (active).

Question: What about the activation [11] of the same molecule?
Answer: Its activation is 85.5% (active).

Question: What about the inhibition [12] of the same molecule?
Answer: The inhibition was -430%.

Question: And the inhibition [13]?
Answer: The inhibition was 62.9% (active).

Question: With `CC(=O)c1sc(N/N=C\c2ccc(C)cc2)nc1C` as the molecule, how does the activation (% of control) [14] read?
Answer: Its activation (% of control) is 191% (active).

Question: And the activation (% of control) [15]?
Answer: The activation (% of control) was 143% (active).

Question: What about the activation (% of control) [16] of the same molecule?
Answer: Its activation (% of control) is 107%.

Question: Which inhibition [26] does the source give for `COc1ccc2[nH]c3c(C)c4cc[n+](C)cc4c(C)c3c2c1` here?
Answer: Its inhibition is 27.3%.

Question: And the inhibition [27]?
Answer: Its inhibition is 45% (active).

Question: What about the inhibition [28] of the same molecule?
Answer: Its inhibition is 49.8% (active).

Question: What about the inhibition [29] of the same molecule?
Answer: Its inhibition is 103% (active).

Question: And the inhibition [30]?
Answer: The inhibition was 51.9% (active).

Question: What about the inhibition [31] of the same molecule?
Answer: The inhibition was 75% (active).

Question: What about the activation [11] of the same molecule?
Answer: The activation was 9.5% (active).

Question: And the inhibition [12]?
Answer: The inhibition was -47.7%.

Question: What about the inhibition [13] of the same molecule?
Answer: Its inhibition is 42.7% (active).

Question: Which results are given for `COC(=O)Cc1cc(=O)n(-c2nc3ccccc3s2)[nH]1`?
Answer: inhibition [19]: -4.76%; inhibition [20]: 4.99%

Question: Which activation (% of control) [14] does the source give for `Cc1cc2nc(SCCN3CCOCC3)[nH]c2cc1C` here?
Answer: Its activation (% of control) is 157% (active).

Question: And the activation (% of control) [15]?
Answer: The activation (% of control) was 119%.

Question: And the activation (% of control) [16]?
Answer: The activation (% of control) was 121% (active).

Question: What does the source list for `COc1ccc2c(c1)c(=Cc1ccc(N(C)C)cc1)c1cc(-c3ccccc3)[n+](C)n12`?
Answer: inhibition [32]: 68.3% (active); inhibition [33]: 82% (active); inhibition [26]: 69.4% (active); inhibition [27]: 83.8% (active); inhibition [4]: 99% (active); inhibition [5]: 81.4% (active); inhibition [9]: 40.1% (active); inhibition [10]: 86.4% (active); activation [11]: 6.29%; inhibition [12]: -22.4%; inhibition [13]: -6.4%
